Measurements as given in publication PMC7862700, “An all-to-all approach to the identification of sequence-specific readers for epigenetic DNA modifications on cytosine”.

Tests used:
Test in all cases: DAPPL (digital affinity profiling via proximity ligation, sequencing); 10 mM Tris-HCl pH 7.5, 50 mM NaCl, 1 mM DTT, 4% glycerol, room temperature, 30 min; GST-TFs on glutathione beads, 16-mer random dsDNA library, 0.1% formaldehyde crosslink after washing; high values mean tight binding
Conditions in all cases: protein: recombinant; tags: N-terminal GST; dsDNA, one strand shown
[1] = molecular target: T1, ELK4 (Homo sapiens, UniProt P28324-2 1-405)
T1 sequence: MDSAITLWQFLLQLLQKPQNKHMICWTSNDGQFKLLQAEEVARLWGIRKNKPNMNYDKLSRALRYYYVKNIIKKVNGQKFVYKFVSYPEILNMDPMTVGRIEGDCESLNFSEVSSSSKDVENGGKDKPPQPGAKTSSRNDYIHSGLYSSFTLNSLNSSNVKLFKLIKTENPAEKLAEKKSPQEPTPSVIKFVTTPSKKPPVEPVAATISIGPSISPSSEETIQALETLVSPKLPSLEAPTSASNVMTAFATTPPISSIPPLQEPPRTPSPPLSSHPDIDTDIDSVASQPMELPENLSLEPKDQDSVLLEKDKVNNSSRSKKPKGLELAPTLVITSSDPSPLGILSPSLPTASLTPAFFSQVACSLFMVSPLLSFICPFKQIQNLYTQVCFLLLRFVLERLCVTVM
Procedure, shortened: (§1)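 Yeast served to express human transcription factors as GST fusions, which were then captured on glutathione beads and labelled with DNA barcodes. Pooled with a tag-only sample, they were incubated with 200 nmole of a 16-mer random double-stranded DNA library for 30 min at room temperature in Tris/NaCl/DTT/glycerol buffer, washed, crosslinked with 0.1% formaldehyde, ligated by proximity, amplified by PCR and sequenced. Dividing each hexamer's read frequency for a factor by its frequency for the tag-only sample gives the binding signal.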

[2] = molecular target: CRX (Homo sapiens, UniProt O43186 1-299)
Procedure, shortened: as §1

[3] = molecular target: ELF1 (Homo sapiens, UniProt P32519 1-619)
Procedure, shortened: as §1

[4] = molecular target: T2, EHF (Homo sapiens, UniProt Q9NZC4 1-300)
T2 sequence: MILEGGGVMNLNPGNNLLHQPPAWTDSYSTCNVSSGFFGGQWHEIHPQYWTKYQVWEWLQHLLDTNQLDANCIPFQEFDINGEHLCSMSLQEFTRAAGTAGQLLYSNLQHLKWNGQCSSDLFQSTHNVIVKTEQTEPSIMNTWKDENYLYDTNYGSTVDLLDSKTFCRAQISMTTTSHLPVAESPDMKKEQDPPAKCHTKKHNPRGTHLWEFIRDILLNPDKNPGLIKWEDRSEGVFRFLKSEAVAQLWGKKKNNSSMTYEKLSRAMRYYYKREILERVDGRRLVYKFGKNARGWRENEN
Procedure, shortened: as §1

[5] = molecular target: T3, ELK3 (Homo sapiens, UniProt P41970 1-407)
T3 sequence: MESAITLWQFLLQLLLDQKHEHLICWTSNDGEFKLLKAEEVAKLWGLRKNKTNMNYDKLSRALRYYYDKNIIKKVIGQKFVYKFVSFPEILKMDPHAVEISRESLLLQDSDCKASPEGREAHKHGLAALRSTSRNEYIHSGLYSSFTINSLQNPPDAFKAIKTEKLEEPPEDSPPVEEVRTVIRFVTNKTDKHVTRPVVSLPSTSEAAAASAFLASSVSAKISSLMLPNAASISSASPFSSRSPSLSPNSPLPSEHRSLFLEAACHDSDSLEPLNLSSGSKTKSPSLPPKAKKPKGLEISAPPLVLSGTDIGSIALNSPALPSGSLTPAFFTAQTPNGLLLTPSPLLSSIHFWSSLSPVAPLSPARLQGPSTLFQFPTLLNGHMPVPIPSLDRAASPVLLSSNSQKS
Procedure, shortened: as §1

[6] = molecular target: T4, ETV3L (Homo sapiens, UniProt Q6ZN32 1-361)
T4 sequence: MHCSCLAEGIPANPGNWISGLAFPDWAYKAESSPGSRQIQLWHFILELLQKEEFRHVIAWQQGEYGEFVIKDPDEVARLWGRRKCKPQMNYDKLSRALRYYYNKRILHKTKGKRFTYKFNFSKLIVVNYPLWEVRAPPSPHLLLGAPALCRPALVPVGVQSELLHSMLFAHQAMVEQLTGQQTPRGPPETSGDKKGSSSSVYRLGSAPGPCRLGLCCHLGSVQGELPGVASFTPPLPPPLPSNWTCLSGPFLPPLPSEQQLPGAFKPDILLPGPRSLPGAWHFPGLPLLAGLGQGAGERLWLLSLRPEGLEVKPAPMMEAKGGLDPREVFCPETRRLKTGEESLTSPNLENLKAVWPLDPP
Procedure, shortened: as §1

[7] = molecular target: T5, ETV7 (Homo sapiens, UniProt Q9Y603 1-341)
T5 sequence: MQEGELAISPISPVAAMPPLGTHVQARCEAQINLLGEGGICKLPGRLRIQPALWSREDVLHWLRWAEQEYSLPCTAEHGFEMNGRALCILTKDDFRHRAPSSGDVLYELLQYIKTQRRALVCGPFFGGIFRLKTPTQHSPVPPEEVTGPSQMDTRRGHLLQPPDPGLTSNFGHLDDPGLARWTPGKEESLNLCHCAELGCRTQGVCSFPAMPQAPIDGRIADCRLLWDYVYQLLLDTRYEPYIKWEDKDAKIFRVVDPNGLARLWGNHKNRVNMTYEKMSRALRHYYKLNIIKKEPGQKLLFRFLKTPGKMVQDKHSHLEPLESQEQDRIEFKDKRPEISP
Procedure, shortened: as §1

[8] = molecular target: T6, ELK1 (Homo sapiens, UniProt P19419 1-428)
T6 sequence: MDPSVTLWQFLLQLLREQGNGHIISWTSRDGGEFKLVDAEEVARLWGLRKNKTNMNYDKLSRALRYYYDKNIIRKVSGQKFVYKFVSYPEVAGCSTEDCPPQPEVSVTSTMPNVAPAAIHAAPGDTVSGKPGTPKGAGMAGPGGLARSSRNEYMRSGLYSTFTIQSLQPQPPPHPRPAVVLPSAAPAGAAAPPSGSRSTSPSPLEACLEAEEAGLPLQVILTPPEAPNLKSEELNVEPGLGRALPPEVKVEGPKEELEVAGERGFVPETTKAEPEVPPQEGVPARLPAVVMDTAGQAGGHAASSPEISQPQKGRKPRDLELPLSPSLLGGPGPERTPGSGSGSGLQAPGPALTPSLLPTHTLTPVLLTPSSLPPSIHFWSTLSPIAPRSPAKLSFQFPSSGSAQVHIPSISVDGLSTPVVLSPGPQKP
Procedure, shortened: as §1

[9] = molecular target: T7, FEV (Homo sapiens, UniProt Q99581 1-238)
T7 sequence: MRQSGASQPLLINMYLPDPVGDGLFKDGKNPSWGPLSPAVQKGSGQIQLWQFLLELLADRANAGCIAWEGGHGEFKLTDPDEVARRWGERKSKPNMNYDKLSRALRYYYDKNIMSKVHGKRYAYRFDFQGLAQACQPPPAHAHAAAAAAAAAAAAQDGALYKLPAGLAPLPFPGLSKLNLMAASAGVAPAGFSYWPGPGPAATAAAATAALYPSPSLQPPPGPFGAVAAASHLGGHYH
Procedure, shortened: as §1

[10] = molecular target: T8, ELF3 (Homo sapiens, UniProt P78545 1-371)
T8 sequence: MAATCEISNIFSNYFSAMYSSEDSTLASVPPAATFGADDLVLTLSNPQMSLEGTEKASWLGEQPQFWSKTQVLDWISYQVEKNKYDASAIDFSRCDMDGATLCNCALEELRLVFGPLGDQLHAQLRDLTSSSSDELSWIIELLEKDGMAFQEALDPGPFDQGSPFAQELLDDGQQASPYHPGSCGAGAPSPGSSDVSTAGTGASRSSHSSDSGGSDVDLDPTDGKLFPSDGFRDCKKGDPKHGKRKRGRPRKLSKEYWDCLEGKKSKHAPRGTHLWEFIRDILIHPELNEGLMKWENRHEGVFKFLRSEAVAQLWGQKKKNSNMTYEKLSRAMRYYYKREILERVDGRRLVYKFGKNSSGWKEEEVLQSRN
Procedure, shortened: as §1

[11] = molecular target: ETV1 (Homo sapiens, UniProt P50549 1-477)
Procedure, shortened: as §1

[12] = molecular target: T9, ERG (Homo sapiens, UniProt P11308 1-479)
T9 sequence: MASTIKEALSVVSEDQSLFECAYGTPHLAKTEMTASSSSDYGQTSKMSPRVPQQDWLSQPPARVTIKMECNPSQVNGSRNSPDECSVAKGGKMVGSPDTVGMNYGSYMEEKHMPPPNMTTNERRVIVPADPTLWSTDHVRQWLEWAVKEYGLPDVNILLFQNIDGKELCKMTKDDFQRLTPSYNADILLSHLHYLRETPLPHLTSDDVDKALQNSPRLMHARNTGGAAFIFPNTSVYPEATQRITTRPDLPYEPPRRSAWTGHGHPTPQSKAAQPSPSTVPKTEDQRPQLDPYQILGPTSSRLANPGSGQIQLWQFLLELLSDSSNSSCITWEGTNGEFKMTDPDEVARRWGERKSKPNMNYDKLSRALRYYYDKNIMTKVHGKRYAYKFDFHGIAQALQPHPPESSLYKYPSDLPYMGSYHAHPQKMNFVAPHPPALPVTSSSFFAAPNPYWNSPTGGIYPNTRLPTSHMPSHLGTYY
Procedure, shortened: as §1

Sequence of CRX (O43186 whole entry): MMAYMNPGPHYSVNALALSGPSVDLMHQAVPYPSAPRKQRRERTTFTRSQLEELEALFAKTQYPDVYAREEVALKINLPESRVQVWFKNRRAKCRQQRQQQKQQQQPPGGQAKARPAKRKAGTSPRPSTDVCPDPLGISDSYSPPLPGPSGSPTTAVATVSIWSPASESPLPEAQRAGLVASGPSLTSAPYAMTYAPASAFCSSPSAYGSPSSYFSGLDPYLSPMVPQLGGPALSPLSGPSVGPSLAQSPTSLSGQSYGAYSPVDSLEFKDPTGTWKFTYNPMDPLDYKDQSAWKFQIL
Sequence of ELF1 (P32519 whole entry): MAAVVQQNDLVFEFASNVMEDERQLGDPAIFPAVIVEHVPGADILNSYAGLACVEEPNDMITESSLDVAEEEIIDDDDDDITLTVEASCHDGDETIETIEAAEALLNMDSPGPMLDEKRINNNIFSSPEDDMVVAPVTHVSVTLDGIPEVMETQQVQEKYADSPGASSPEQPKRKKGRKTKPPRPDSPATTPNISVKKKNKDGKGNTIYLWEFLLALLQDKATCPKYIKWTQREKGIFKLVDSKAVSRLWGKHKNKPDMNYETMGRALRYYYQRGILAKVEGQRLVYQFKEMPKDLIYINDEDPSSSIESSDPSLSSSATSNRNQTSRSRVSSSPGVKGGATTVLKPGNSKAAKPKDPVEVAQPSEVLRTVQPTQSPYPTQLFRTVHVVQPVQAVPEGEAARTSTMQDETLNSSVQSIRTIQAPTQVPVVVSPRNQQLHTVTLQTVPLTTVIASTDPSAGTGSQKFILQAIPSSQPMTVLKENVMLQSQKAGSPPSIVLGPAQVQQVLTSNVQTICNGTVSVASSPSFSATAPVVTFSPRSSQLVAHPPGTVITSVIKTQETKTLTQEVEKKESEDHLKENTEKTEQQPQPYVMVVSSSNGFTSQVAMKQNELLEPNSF
Sequence of ETV1 (P50549 whole entry): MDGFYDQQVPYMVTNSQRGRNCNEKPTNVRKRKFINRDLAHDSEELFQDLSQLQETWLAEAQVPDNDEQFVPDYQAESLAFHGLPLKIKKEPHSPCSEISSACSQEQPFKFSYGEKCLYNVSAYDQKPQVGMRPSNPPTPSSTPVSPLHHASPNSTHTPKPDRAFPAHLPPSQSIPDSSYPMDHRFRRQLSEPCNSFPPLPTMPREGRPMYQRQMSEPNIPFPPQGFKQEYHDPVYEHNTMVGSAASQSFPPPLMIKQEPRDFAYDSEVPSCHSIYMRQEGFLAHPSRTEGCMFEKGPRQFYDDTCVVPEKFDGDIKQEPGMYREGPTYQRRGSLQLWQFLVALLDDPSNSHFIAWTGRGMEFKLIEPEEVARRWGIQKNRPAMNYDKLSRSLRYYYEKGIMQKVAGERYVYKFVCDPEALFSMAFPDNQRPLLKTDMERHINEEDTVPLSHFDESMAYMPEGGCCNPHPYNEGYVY

AAGCCA
binding signal [1]: 1.02 fold enrichment (6-mer frequency, TF over GST control) | binding signal [2]: 1.12 fold enrichment (6-mer frequency, TF over GST control)

TCTGAG
binding signal [3]: 1.01 fold enrichment (6-mer frequency, TF over GST control) | binding signal [4]: 1.01 fold enrichment (6-mer frequency, TF over GST control) | binding signal [5]: 1.01 fold enrichment (6-mer frequency, TF over GST control) | binding signal [1]: 1.08 fold enrichment (6-mer frequency, TF over GST control) | binding signal [2]: 1.04 fold enrichment (6-mer frequency, TF over GST control) | binding signal [6]: 1.01 fold enrichment (6-mer frequency, TF over GST control) | binding signal [7]: 1.05 fold enrichment (6-mer frequency, TF over GST control)

GCCACA
binding signal [8]: 1.02 fold enrichment (6-mer frequency, TF over GST control) | binding signal [3]: 1.01 fold enrichment (6-mer frequency, TF over GST control) | binding signal [9]: 1.06 fold enrichment (6-mer frequency, TF over GST control) | binding signal [10]: 1.07 fold enrichment (6-mer frequency, TF over GST control) | binding signal [11]: 1.08 fold enrichment (6-mer frequency, TF over GST control)

GCGTTA
binding signal [5]: 1.09 fold enrichment (6-mer frequency, TF over GST control) | binding signal [1]: 1.02 fold enrichment (6-mer frequency, TF over GST control) | binding signal [2]: 1.06 fold enrichment (6-mer frequency, TF over GST control) | binding signal [6]: 1.04 fold enrichment (6-mer frequency, TF over GST control)

GTCATT
binding signal [12]: 1.03 fold enrichment (6-mer frequency, TF over GST control) | binding signal [1]: 1.03 fold enrichment (6-mer frequency, TF over GST control) | binding signal [6]: 1.01 fold enrichment (6-mer frequency, TF over GST control) | binding signal [7]: 1.01 fold enrichment (6-mer frequency, TF over GST control)
